# Reference: the supplement of paper PMC6555819
# Assays:
# Experiment in all cases: PBM binding z-score (relative to random genomic background probes); higher = stronger binding; sequences stand for … in GC…GCGATTGACAGCGTAGAATGAAGG
# [1] = system: FXR:RXRa (NR concentration 270 nM, RXRa partner concentration 90 nM)
# How it was run: (§1)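 Ligand-free nuclear receptor dimers were applied to custom Agilent 4×180K protein-binding microarrays whose double-stranded probes carried direct-repeat seeds, single-nucleotide variants, half-site ablations and random human genomic background sequences in 34-nt variable regions. Incubation lasted 1 h. Binding z-scores were computed against the random background probes from regression-normalized fluorescence.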
# [2] = system: LXRa:RXRa (NR concentration 270 nM, RXRa partner concentration 90 nM)
# How it was run: as §1
# [3] = system: LXRa homodimer (NR concentration 270 nM)
# How it was run: as §1
# [4] = system: LXRb:RXRa (NR concentration 270 nM, RXRa partner concentration 90 nM)
# How it was run: as §1
# [5] = system: LXRb homodimer (NR concentration 270 nM)
# How it was run: as §1
# [6] = system: PPARa:RXRa (NR concentration 270 nM, RXRa partner concentration 90 nM)
# How it was run: as §1
# [7] = system: PPARg:RXRa (NR concentration 180 nM, RXRa partner concentration 90 nM)
# How it was run: as §1
# [8] = system: PPARg:RXRa 270nM:90nM, anti-RXR (NR concentration 270 nM, RXRa partner concentration 90 nM)
# How it was run: as §1
# [9] = system: PPARg:RXRa 30nM:10nM, anti-RXR (NR concentration 30 nM, RXRa partner concentration 10 nM)
# How it was run: as §1
# [10] = system: PPARg:RXRa 90nM:30nM, anti-RXR (NR concentration 90 nM, RXRa partner concentration 30 nM)
# How it was run: as §1
Sequence,PBM binding z-score [1],PBM binding z-score [2],PBM binding z-score [3],PBM binding z-score [4],PBM binding z-score [5],PBM binding z-score [6],PBM binding z-score [7],PBM binding z-score [8],PBM binding z-score [9],PBM binding z-score [10]
CGTCCAAGGTCAAGGCTAGGTCAGTGAAAGCATT,7.26,5.52,1.5,4.11,-0.26,5.33,4.97,5.35,1.61,4.01
CTCGAAACGTCGGTTGAGGTGAGTATACGGATAA,0.172,-0.188,-0.566,-0.297,-0.3,-0.163,0.00135,-0.342,-0.256,-0.221
TCTAGTTGGTCACGGAGGTCACACATGACGGGTA,3.11,3.52,2.42,3.42,0.605,4.06,3.59,4.13,3.55,3.84
TCTGCTAGGTCAGTTGGTCAACTAACGAGCTGCC,0.974,0.627,-0.58,0.38,0.371,1.63,1.12,2.14,1.02,1.81
GCTAGTTCGTCAGTAAAAGGTCACACACCGGTCG,3.31,4.47,4.75,4.05,0.683,4.56,1.96,3.56,1.55,3.22
TCTTGTAGATCAAAGGTTACGAAAGCCGAAGCCT,2.01,2.2,0.222,2.27,-0.174,4.71,8.72,8.23,7.86,8.98
CCTATTAGTTGACCAAAAGGGCAACCGAAGCTCG,0.908,0.905,0.816,1.02,0.763,1.5,0.545,1.52,0.286,1.18
CATACAGGGTCAGCTTGGCCAGAGTAGGGACGGC,4.12,2.73,-0.212,1.86,0.138,4.1,2.78,2.88,0.385,1.57
AGCCAAAGTTCATCTAGGTAACGTAAGATATGCT,6.68,6.25,5.31,3.78,1.41,4.86,5.36,5.53,2.27,4.72
GCTATTAGTTGAAAGGGCAACAGAATGATTCTCG,0.533,0.675,0.402,0.947,-0.00324,2.47,3.11,4.2,2.77,4.54
TCTGCTAGTTCAACGATGGTCAGCTAATCTGCTA,0.141,0.175,-0.555,-0.303,-0.648,0.264,-0.456,0.558,1.26,0.99
ACTAGTTGGTCAGCTGAGGTCACACGCAATTCGG,4.13,3.59,2.5,3.3,0.152,3.71,1.57,2.37,0.407,1.44
TCTTGTCGATCAGCAGGTTAAGAAAGCTGGCCAA,0.435,0.635,-0.135,0.381,0.00876,0.714,-0.663,1.47,2.63,1.91
ATCTCTAGGTAAAAGGTCAGTGAATCCCGAGGAT,3.03,3.55,1.43,3.07,1.09,6.09,9.92,8.92,8.03,9.78
GGAACGAGGGCATTCGAGCTGATAGCATGGCGAT,0.586,0.0957,-0.939,-0.339,-0.953,1.17,0.733,0.363,-0.239,-0.177
AGAATGAGGTTATACGTAGATTAGGGAAGAAAGT,2.38,1.89,0.103,1.74,0.111,3.21,2.37,2.4,0.937,1.76
ACTCGGAGGACAATGGTCAGAGCTACGCCAGTGA,-0.187,-0.512,-0.435,-0.708,-0.881,-0.704,0.723,0.466,-0.281,-0.00366
CCGAGCAGGCCAGGGTCACTCAAGCATTTCGCTT,2.23,1.75,-0.467,2.16,-1.08,2.97,0.393,1.19,-0.201,0.482
GCTAGCAAGCCATTTGGGTCACTCAATGACGGGC,-0.28,-0.493,-0.817,-0.134,-0.898,1.15,0.614,0.042,-0.634,-0.546
CCCGACAGGTGAGAAGGTAACTCAGCCTCGATTA,-0.0059,0.3,0.072,0.291,-0.434,0.726,0.396,0.584,-0.2,0.0512
TCATATAGGTAAATGCTAGGTGAAAGACCGATCT,1.17,1.12,0.232,0.72,-0.0647,1.48,1.22,2.38,3.79,2.96
GGAACGAGGGCATTCGAATTGATAGCATGGCGAT,0.807,0.373,-0.335,0.239,-0.211,1.31,1.15,1.14,0.413,0.651
CGTCCATGGTCAGAGAGGTCAGTGAATGCCGAGT,1.59,1.68,0.897,1.84,-0.375,2.51,0.301,0.981,-0.535,0.219
ATACCAAGGTGATCGTGAGGTTGTTGATACTAAC,0.619,0.547,0.106,0.338,-0.241,0.626,0.435,0.149,0.0438,0.112
ATATGTAGGTTACATCCTGGTCATTCAGGCTATG,0.666,2.03,0.602,1.28,0.798,3.16,5.21,4.44,2,3.57

Sequence,PBM binding z-score [1],PBM binding z-score [2],PBM binding z-score [3],PBM binding z-score [4],PBM binding z-score [5],PBM binding z-score [6],PBM binding z-score [7],PBM binding z-score [8],PBM binding z-score [9],PBM binding z-score [10]
TCGAGTAAGTTAGTCGGGGCATTCAGCCAACATA,-1.52,-0.541,-0.717,-0.128,-0.869,0.00256,-0.588,0.158,0.928,0.486
CGTCCAAGGTCAAAGGTAAGTGAAGAGATGACGG,7.07,5.81,0.609,4.33,0.945,6.03,7.34,7,5.4,6.76
ATATGTAGGTTATCGGGTAATTCAGTTTGCGCAT,0.917,1.31,1.01,1.33,0.955,3.5,5.49,5.19,2.91,4.5
CCTAGCAGGCCAATCCGGGTCACTCAAGGCTTGA,2.13,1.84,-0.396,1.47,-0.923,2.78,0.787,1.02,-0.565,0.469
GCTGCTAGGTCAACTGATGGGCAGCTAAAGCTCG,3.7,2.69,-0.419,1.48,-0.413,3.25,2.39,3.09,0.29,1.62
AGTCAAAGTTCAGGGCGAGGTAACGTAAAGCACG,4.49,4.03,1.39,2.27,0.321,3.75,5.2,5.24,1.76,4.08
GCAACTGGGGCATCAGCAGGTTACCATAACTTAA,-0.117,-0.265,-0.205,1.08,-0.444,1.83,2.26,1.76,0.0895,1.1
CCTGCTAGGTCAATGGTCAGCTAGAGCAGCTCGC,2.73,1.95,-0.206,1.03,-0.0711,3.04,4.26,5.05,2.14,4.51
CGTCCAAGGTGAATGCTAGGTCAGTGAAAGCATT,0.506,1.19,0.158,0.617,-0.905,1.73,0.352,0.668,-0.499,0.352
TATACAGGGTCGAAGGCCAGAGTACGAATGTCGA,1.27,1.32,-0.263,1.01,0.799,2.44,2.45,3.28,1.28,2.65
TCGAGTAGGTTAGTCAGGGCATTCAGCCAACATA,0.179,0.175,-0.126,0.121,-0.771,0.625,0.0481,0.99,1.13,0.992
CTACCAGGGTGAACAAGGTCGTTGATTACTATTC,0.789,1.46,0.0612,1.76,-0.454,2.41,0.951,1.28,0.0757,0.507
TCGAGTAGGTTACCAATGGGGCATCCAGCTTTCT,-0.0343,1.12,-0.623,0.546,-1.16,1.27,0.366,1.12,1.25,1.19
ACCTCTAGGTAAAAGTTCAGTGAATCCCGAGGAT,0.332,0.842,0.847,0.401,-0.0602,3.58,7.09,7.47,6.26,8.74
ATCTCTTGGTAACAAGTTCAGTGAAAGAGAGGAC,0.45,0.448,0.452,0.565,0.787,0.547,-0.00548,0.156,0.0559,0.28
TCATATAGGTAAATGCTCGGTGAAAGTCCGATCT,1.09,0.864,0.318,0.922,-0.121,1.33,0.611,2.36,3.97,3.11
CCTATTAGTTGACCATAAGGCCAACCGAAGCTCG,0.949,0.37,0.825,0.782,0.89,0.392,0.405,0.45,0.0484,0.551
CCTCGGAGGATAACAGGAGGTCAGAGCTGCCAGA,0.758,2.44,2.34,1.24,-0.35,1.61,0.275,-0.114,-0.739,-0.596
TCATATAGGTAAACAGGCGAAAGTCCGTAAGTTA,0.58,0.715,0.0889,0.816,-0.0877,1.56,1.45,2.91,3.94,3.3
CGTCTAAGTTCAACTAAGGTAACGTAAAGCACGC,5.42,4.54,1.66,2.8,0.991,3.67,1.24,2.06,0.533,1.24
GCTGCTAGGTCAGGTTGGTCAGCTACCGGGTACG,1.12,0.526,-0.544,0.265,-0.337,1.4,0.0957,0.884,-0.631,0.221
CCTGATAGGTCATGGTCAGCTAATCTACAGTATG,5.33,4.19,0.689,3.39,0.182,4.96,3.65,3.99,1.25,2.81
ACTATTGGTTGAGACGAGGGCAACCGATAGGTTG,0.496,0.289,-0.00418,0.08,0.0327,0.62,0.556,0.157,0.062,0.367
GCGAGTGGGGCAAAGCAGGTTACCATAAGGTTGG,0.592,0.51,-0.115,0.552,-0.338,1.36,0.889,1.12,-0.171,0.35
